Sampled rows, rich in hits. Any-hit rate of the full collection: about 7.9%.
HCMV antiviral = human cytomegalovirus inhibition; hit rate 4.5% among 410,000; activity change, negative = inhibition, % at 57.5 µM; HFF cells, HCMV-luciferase reporter, 72 h; active compounds read low; AID 1259415; in the data active means activity change below about -60%; inconclusive means no clear call, values can overlap the other calls; inactive means above about -39%
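Cell-based, HFFs, 1000 cells/well, 16 h 37C; cpds in DMSO + HCMV-luc, MOI 1 PFU/cell; 72 h 37C; OneGlo luminescence after 5 min RT; norm. to buffer vs Salinomycin 10uM.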
Lassa entry inh = Lassa virus entry inhibition | Lassa virus pseudotype entry inhibition, cell reporter | Potency, µM (series often up to 37.9 µM), for inactives: at the highest dose activity change, negative = inhibition, most hits filed as inhibitors | hit rate 1.2% among 300,000; calls by dose curve; tested in HEK293 cells; further: potency means the concentration at half of the fitted maximal effect; nearly all actives have a fitted effect of over 50% in size
MARV entry inh = blocks Marburg virus binding to or entry into cells | hit rate 1.8% among 300,000 | AID 540276 | Marburg virus pseudotyped entry inhibition, cell reporter | Potency, µM (highest dose often 37.8 µM), for inactives: top-dose activity change, negative = inhibition, hits mostly inhibitors; calls by dose curve; tested in HEK293 cells; further: potency means the concentration at half of the fitted maximal effect
HCV inh = HCV inhibition. hit rate 3.4% among 340,000. AID 651820. Huh7.5.1 HCVcc-Cre infection, luciferase reporter, 44 h. Potency, µM (top dose mostly 41.8 µM), without a hit: top-dose activity change, negative = inhibition, hits mostly inhibitors; active means well fitted inhibition curve with a large enough effect; inconclusive means small, poorly fitted or top-dose-only effect, or another doubt; inactive means no such curve, though single readings can be large or run the other way; further: potency means the concentration at half of the fitted maximal effect
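Compounds are dispensed onto cells plated 4 h earlier at 1,000 per well, with HCVcc-Cre virus (about 0.5 moi) added next. Following 44 h of culture, luminescent signal is measured for 15 sec after 15 min with substrate at room temperature.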
FMDV antiviral = foot and mouth disease virus antiviral activity; FMDV antiviral cell-based qHTS; Potency, µM (doses to about 57.9 µM), without a hit: at the highest dose activity change, negative = inhibition, most hits filed as inhibitors; hit rate 1.2% among 410,000; calls by dose curve; tested in HEK293T cells; further: read-out not given here; potency means the concentration at half of the fitted maximal effect; nearly all actives have a fitted effect of over 45% in size
* = called active by the depositor; ? = inconclusive; nt = no result shown; + = active, no number; ! = not confirmed by another sample; [ ] = remark or other dose. On the % scale 0 is the no-effect control and ±100 the full control effect.

SMILES	HCMV antiviral	Lassa entry inh	MARV entry inh	HCV inh	FMDV antiviral
CC(NC(=O)C1CCOCC1)c1nnc2n1CCN(Cc1ccc3cccnc3c1)CC2 (stereo not given)	nt	nt	nt	nt	-2.2%
CC[C@@H](C)[C@H](CN[C@H](CNC)C(C)C)NC[C@@H](C)c1ccc(CC(C)C)cc1	-78.1*	nt	nt	?	?
O=C1OCCC=C1C(O)CCc1ccccc1 (stereo not given)	nt	nt	22.0%[14.2 µM]	nt	nt
Cc1ccc(F)cc1C(=O)N1CCCCC1c1cc(C(=O)Nc2ccncc2)no1 (stereo not given)	-15.6	nt	nt	nt	nt
COC(=O)c1ccc(OCC(=O)c2ccc(O)cc2O)cc1	-61.1*	?	27.7%	3.2%	-7.4%
Cc1cc(Nc2cccc(Br)c2)n2c(nc3ccccc32)c1C#N	-38.0	16.5%[46.1 µM]	12.4%[46.1 µM]	nt	?
O=C(Nc1cccc(S(=O)(=O)NC2=NCCC2)c1)c1cc(-c2ccco2)nc2ccccc12	8.2	?	-20.3%	?	26.6%
O=C(C=Cc1ccccc1)c1cc(Br)ccc1O	-21.9	?	-1.9%	-22.1%	?
COc1ccc(NC(=O)c2c(-c3ccccc3Cl)noc2C)c(OC)c1	-34.4	?	14.6µM*	-29.2%	-0.6%
CCOC(=O)c1cccc(NC(=O)N2Cc3ccccc3Oc3ncccc32)c1	-25.9	-29.8%[46.1 µM]	?	nt	-20.4%
COC(=O)N[C@@H](c1cccc(F)c1)[C@@H](C)[N+](=O)[O-]	nt	nt	-16.8%[14.2 µM]	nt	nt
COC(=O)[C@]12CCCCC=C1N(Cc1ccco1)C(=O)[C@H](CC(=O)NCCCN1CCCC1=O)C2	18.8	nt	nt	nt	-17.9%
c1ccc2c(c1)nc(N1CCOCC1)c1ccccc12	-38.1	-29.8%[46.1 µM]	-19.5%[46.1 µM]	?	5.1%
Cc1occc1C(=O)Nc1cccc(-c2nc(CNC(=O)c3ccc4ccccc4n3)c(C)o2)c1	nt	nt	nt	nt	-8.1%
COc1ccc(CNC(=O)c2ccc3c(c2)N(Cc2cc(C)ccc2C)C(=O)CS3)cc1	9.4	8.4%[46.1 µM]	2.5%[46.1 µM]	nt	11.4%
CCCOC1(C(F)(F)F)NC(=O)N(c2ccc(Cl)cc2)C1=O (stereo not given)	13.5	-21.7%[46.1 µM]	-12.8%[46.1 µM]	nt	-6.6%
CCn1c(CCNC(=O)c2cccs2)nnc1SCC(=O)Nc1nc(-c2ccccc2)cs1	51.0	-10.8%	?	-23.0%	20µM*
CN(CC(=O)Nc1ccc(OC(F)(F)F)cc1)C(=O)Cc1cccs1	-16.1	nt	nt	-15.2%	-13.6%
Cc1ccc2c(c1)c1c(n2C)C(C(N)=O)CCC1 (stereo not given)	-13.0	-3.0%	10.0%	?	-17.6%
COc1ccc(CC2SC(=Nc3ccc(F)cc3)NC2=O)cc1 (stereo not given)	-38.3	4.47µM*	-12.7%[46.1 µM]	3.4%	12.0%
CC(NC(=O)c1cccc(NC(=O)c2nsc3ccccc23)c1)c1ccccc1 (stereo not given)	15.7	?	nt	nt	8.8%
CC1=C(C(=O)N2CCOCC2)CC(CC(=O)NC2CCCCC2)C(=O)N1Cc1ccccc1 (stereo not given)	-20.0	nt	nt	nt	-24.9%
CCN(C(=O)COc1cc(=O)n(C)c2ccccc12)c1cccc(Cl)c1	-90.2*	-6.2%	1.1%	-20.4%	-29.4%
COc1ccccc1Nc1nn2c(=O)c3ccc(C(=O)NCc4cccs4)cc3nc2s1	-97.3*	?	nt	nt	?
Cc1cccc(/C=N/NC(=O)c2cc(C3CC3)nc3ccccc23)n1	20.6	nt	nt	-10.1%	-6.6%
SMILES	HCMV antiviral	Lassa entry inh	MARV entry inh	HCV inh	FMDV antiviral
CCCCNC(=O)c1cnn2c(C)c(Cc3c(C)cc(C)cc3C)c(C)nc12	-21.2	?	nt	nt	15.8µM*
Cc1ccccc1NC(=O)COC(=O)C1(C)CC1(Cl)Cl (stereo not given)	-7.5	18.9%	-1.8%[46.1 µM]	11.6%	27.1%
Cc1cc(O)c(C(=O)/C=C/c2ccc(Cl)cc2)c(=O)o1	100.7	23.0%	22.0%	-7.5%	25.1µM*
CC(NC(=O)C(=O)N1CCCCC1)C(c1cccs1)N1CCN(c2ccccc2)CC1 (stereo not given)	+	4.0%[46.1 µM]	9.3%[46.1 µM]	3.5%	-2.9%
Cc1oc(-c2ccc(C(=O)N(C)Cc3ccccc3)cc2)nc1CN1CCc2ccccc21	?	-4.0%[46.1 µM]	nt	nt	?
O=C(Cc1ccc(Cl)cc1)N1CCN(c2ccccc2)CC1	126.7	nt	nt	-3.6%	7.3%
CCc1c(C)sc2c1CCN(Cc1cccc(OC)c1)C2c1ccccc1 (stereo not given)	-85.6*	?	nt	nt	-10.5%
CCN1CCN(C(=O)c2ccc3c(c2)N(Cc2ccc(Cl)cc2)C(=O)c2ccccc2S3(=O)=O)CC1	-60.6*	-9.5%[46.1 µM]	-29.3%[46.1 µM]	nt	-14.1%

Screening results as filed in PubChem.
